Out of some 260,000 compounds screened, about 1,500 (0.58%) were called active. Not shown: some 5% with an inconclusive outcome.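 How the source made its calls: active means inhibition above a set limit at one or more doses, reproduced on every date tested; inconclusive means results disagree between test dates, or hit never tested in dose response; inactive means the rest.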 The list is a sample of the results. Potency and affinity values are given separately.
Target: Virion infectivity factor (Human immunodeficiency virus type 1 group M subtype B (isolate BH10)) + Virion infectivity factor (Human immunodeficiency virus type 1 group M subtype B (isolate BRU/LAI)) + Virion infectivity factor (Human immunodeficiency virus type 1 group M subtype B (isolate PCV12)) + Virion infectivity factor (Human immunodeficiency virus type 1 group M subtype B (isolate HXB2)) + DNA dC->dU-editing enzyme APOBEC-3G (Homo sapiens) (UniProt P69720+P69721+P69722+P69723+Q9HC16)
Assay: HIV-1 Vif–A3G interaction blockers – biochemical, TR-FRET, GST-Vif 1-94, biotin-A3G peptide, dose response retest, primary screen (AID 1117319);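 further: Vif residues 1-94 fused to GST binding biotinylated APOBEC3G peptide 110-148; 0% = full assay without inhibitor and 100% = GST in place of GST-Vif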
Conditions: TR-FRET GST-Vif / biotin-A3G peptide binding; active compounds read high

inhibition, inactive:
O=C(c1cccc(C(=O)N2CCN(c3ncccn3)CC2)c1)N1CCN(c2ncccn2)CC1 17.4%
CN1CCN(C(=O)c2ccc3nc(-c4ccccc4)c(-c4ccccc4)nc3c2)CC1 5.63%
O=C(c1ccco1)N1CCN(c2ncccn2)CC1 5.99%
CCN1CCN(C(=O)c2ccc3nc(-c4ccccc4)c(-c4ccccc4)nc3c2)CC1 -0.29%
O=C(COc1ccccc1)NC(Cc1c[nH]c2ccccc12)C(=O)O (stereo not drawn) 7.79%
c1ccc(-c2noc(CCC3CCCC3)n2)cc1 -1.6%
Cc1c(C(=O)N2CCCCCC2)oc2ccccc12 30.7%
Cc1cc(C)nc(N/N=C/c2ccc(Cl)cc2)n1 -3.39%
Cc1cc(C)nc(NN=CC2=C(N3CCOCC3)/C(=C/c3ccc(Cl)cc3)CC2)n1 17.2%
CN(C)CCNC(=O)c1ccc(CS(=O)(=O)c2c(Cl)cccc2Cl)o1 3.4%
COC(CNC(=O)c1ccc(CS(=O)(=O)c2c(Cl)cccc2Cl)o1)OC -0.54%
CC(=O)c1cccc(NC(=O)N2CCCC2C(=O)NC2CCCCC2)c1 (stereo not drawn) -4.16%
CCOc1ccc2nc(NC(=O)CSc3nc4c(c(=O)n(C)c(=O)n4C)n3C(C)C)sc2c1 18.8%
O=C(c1cccc(C(=O)N2CCN(c3ccccc3F)CC2)c1)N1CCN(c2ccccc2F)CC1 -8.59%
CCC(=O)c1ccc(N2CCN(C(=O)c3cccc(F)c3)CC2)c(F)c1 -9.86%
CCOC(=O)C1CCN(CC(O)COCc2ccc(Cl)cc2)CC1 (stereo not drawn) 8.82%
O=S(=O)(/C=C/c1ccccc1)N1CCN(c2cccc(Cl)c2)CC1 -3.95%
O=C(Nc1nc(-c2cccs2)c(-c2ccccc2)s1)c1ccco1 2.82%
CS(=O)(=O)c1ccc2nc(NC(=O)c3ccco3)sc2c1 8.25%
Cc1ccc(C(=O)Nc2nc(-c3ccco3)c(-c3ccco3)s2)o1 23.7%
O=C(Nc1nnc(-c2ccco2)s1)C1CCCCC1 22.7%
O=C(Nc1ccc(F)cc1F)c1cc(-c2ccco2)on1 5.56%
COc1ccc(C(=O)Nc2nnc(-c3ccco3)s2)cc1 -3.84%
O=C(NC(=S)Nc1nc2ccc(F)cc2s1)c1ccco1 9.98%
O=C(Nc1nnc(-c2ccco2)s1)C1CC1 12.1%
COc1ccc(CNC(=O)N[C@@H](CC(C)C)C(=O)O)cc1OC -2.37%
CCCc1cc(=O)[nH]c(SCC(=O)NCC2COc3ccccc3O2)n1 (stereo not drawn) -7.96%
COc1cnc(-c2ccccn2)[nH]c1=O 2.61%
O=C(Cn1nnc(-c2ccccc2F)n1)NCc1ccco1 10.4%
COc1ccc(CCNS(=O)(=O)c2ccc(OC)cc2)cc1 -5.66%
Cc1[nH]c2ccc(Br)cc2c(=O)c1CN1CCCCCC1 -12.9%
CC1CCCN(S(=O)(=O)Cc2ccc(Cl)cc2)C1 (stereo not drawn) 4.49%
COc1ccc(COc2ccsc2C(=O)Nc2ccc(Cl)cc2)cc1 -8.53%
[O-][n+]1cccc2cccc(O)c21 -10.3%
Cc1ccc2cccc(O)c2[n+]1[O-] 18.8%
C/C(=N\NC=O)c1ccncc1 -3.47%
COc1ccc(CC(=O)N(C)C2CCCCC2)cc1S(=O)(=O)N1CCOCC1 1.22%
COc1ccc2c(c1)c1ccccc1n2C 1.57%
COc1ccc2[nH]c(C)cc(=O)c2c1 -0.89%
COc1ccc2c(OC)cc(=O)n(C)c2c1 6.19%
Cc1ccc2c(C)c(C)c(=O)n(C)c2c1 -6.81%
COc1ccc2[nH]c3ccccc3c2c1 1.16%
Cc1cc(=O)n(C)c2ccccc12 -5.08%
Cc1ccc(C)c2c1c1ccccc1n2C -3.59%
Cc1ccc2c(c1)c1c(n2C)C(=O)CCC1 -2%
Cc1c(NC(=O)c2cc(-c3ccccc3)nc3ccccc23)c(=O)n(-c2ccccc2)n1C -2.43%
CC1=C(C(=O)OCc2ccccc2)C(c2ccccc2Br)NC(=O)N1 (stereo not drawn) -2.14%
COc1ccccc1C(O)(c1ccccc1)C(CN1CCOCC1)c1ccccc1 (stereo not drawn) 3.77%
COc1ccc(NC(=O)c2cc(-c3ccccc3)nc3c2c(C)nn3-c2ccccc2)c(OC)c1 1.03%
COC(=O)Cc1[nH]nc2c1C(C1C=CCCC1)C(C#N)=C(N)O2 (stereo not drawn) 7.26%
COc1ccc(C2/C=C\CN(C(=O)C3CC3)[C@H](Cc3ccccc3)C(=O)N2Cc2ccc(F)cc2)cc1 (stereo partly drawn) 7.45%
CC1CCN(C(=O)CSc2nnc(-c3ccncc3)n2C)CC1 8.77%
COc1cc(OC)cc(C(=O)NC2CCN(CCCOc3ccccc3)CC2)c1 -2.34%
CCN(CC(=O)Nc1ccc(NC(C)=O)cc1)C(=O)c1ccc2ccccc2c1 8.12%
Nc1c(C(=O)CSc2nnc(-c3ccccc3F)o2)c(=O)[nH]c(=O)n1C1CC1 -9.99%
CC(=O)n1c2ccccc2c2c1c1ccccc1n2C -6.7%
Cn1c2ccccc2c2c(=O)oc3ccccc3c21 -5.39%
CCOc1ccccc1NC(=O)Nc1cccc(S(N)(=O)=O)c1 1.28%
O=C(/C=C/c1ccccc1)c1ccc2c(c1)OCO2 -5.81%
CCOc1ccc(-n2c(=O)c3c4c(sc3n(CC(=O)NCc3ccco3)c2=O)CCC4)cc1 -4.88%
Cc1sc2c(c1C)c(=O)n(-c1ccc(F)cc1)c(=O)n2CC(=O)NCc1ccco1 -4.06%
CCOC(=O)N1C/C(=C\c2ccccc2)C(=O)/C(=C/c2ccccc2)C1 1.34%
C=CC(=O)N1C/C(=C/c2ccccc2)C(=O)/C(=C\c2ccccc2)C1 6.41%

Reference: PubChem BioAssay AID1117319 (Southern Research Institute, 2015)
